# According to PubChem BioAssay (Tox21):
# Unmarked numbers belong to inactive results. Records with an inconclusive call do not appear. Entries that show only a call come without a potency. The source made the active and inactive calls. Calls follow the shape of the dose curve; as a rule, active = well fitted curve in the direction sought with a large enough effect in the repeat runs; inconclusive = weak or mixed curves; inactive = no such curve, though single readings can be large; an effect the other way counts as inactive or inconclusive.
# How the values were obtained:
# [1] = A CellTox Green Cytotoxicity Assay to monitor cytotoxicity in HEK293 cells - 40 hour (AID 1224871); also: nearly all actives have a fitted effect of over 45% in size
# Method in brief: (§1)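 Cytotoxicity was tracked continuously in HEK293 cells by a DNA-binding dye excluded from viable cells. Compounds were transferred in DMSO 5 h after seeding; fluorescence was recorded at intervals up to 40 h.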
# [2] = qHTS RealTime-Glo MT Cell Viability Assay in HepG2 cells - 8 hour (AID 1224873); also: nearly all actives have a fitted effect of over 55% in size
# Method in brief: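 HepG2 cells mixed with RealTime-Glo MT reagents (NanoLuc plus cell-permeant prosubstrate) were seeded at 600 cells/well, incubated 5 h at 37 C/5% CO2, then pinned with compounds in DMSO; nonlytic luminescence tracked viability during 40 h treatment.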
# [3] = qHTS RealTime-Glo MT Cell Viability Assay in HEK293 cells - 40 hour (AID 1224874); conditions: RealTime-Glo luminescence; max response: stronger effect = lower value; also: nearly all actives have a fitted effect of over 50% in size; also: potency is read from the fitted curve at half-maximal effect
# Method in brief: (§2)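 Nonlytic bioluminescent viability monitoring. HEK293 at 600 cells/well with reagent; 5 h settle; compound transfer by pintool; plates held at 37 C and read at set time points.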
# [4] = A CellTox Green Cytotoxicity Assay to monitor cytotoxicity in HEK293 cells - 24 hour (AID 1224875); also: series mostly up to about 77 µM; nearly all actives have a fitted effect of over 45% in size
# Method in brief: as §1
# [5] = A CellTox Green Cytotoxicity Assay to monitor cytotoxicity in HepG2 cells - 16 hour (AID 1224876); also: nearly all actives have a fitted effect of over 45% in size
# Method in brief: (§3)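 Real-time, homogeneous cytotoxicity readout: dead-cell DNA staining by CellTox Green in HepG2 monolayers, fluorescence measured at timed intervals up to 40 h of continuous compound exposure.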
# [6] = qHTS RealTime-Glo MT Cell Viability Assay in HepG2 cells - 32 hour (AID 1224877); also: nearly all actives have a fitted effect of over 55% in size
# Method in brief: (§4)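 Tox21 10K library screened in qHTS format on HepG2 cells carrying RealTime-Glo reagents. Compounds were added after a 5 h preincubation, and the luminescent signal from continuous culture was measured repeatedly during 40 h treatment.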
# [7] = A CellTox Green Cytotoxicity Assay to monitor cytotoxicity in HepG2 cells - 24 hour (AID 1224878); also: nearly all actives have a fitted effect of over 45% in size
# Method in brief: as §3
# [8] = A CellTox Green Cytotoxicity Assay to monitor cytotoxicity in HepG2 cells - 40 hour (AID 1224879); also: nearly all actives have a fitted effect of over 40% in size
# Method in brief: as §3
# [9] = qHTS RealTime-Glo MT Cell Viability Assay in HEK293 cells - 0 hour (AID 1224880)
# Method in brief: as §2
# [10] = A CellTox Green Cytotoxicity Assay to monitor cytotoxicity in HEK293 cells - 32 hour (AID 1224881); also: nearly all actives have a fitted effect of over 40% in size
# Method in brief: as §1
# [11] = A CellTox Green Cytotoxicity Assay to monitor cytotoxicity in HepG2 cells - 0 hour (AID 1224882); also: nearly all actives have a fitted effect of over 35% in size
# Method in brief: as §3
# [12] = A CellTox Green Cytotoxicity Assay to monitor cytotoxicity in HepG2 cells - 32 hour (AID 1224883); also: nearly all actives have a fitted effect of over 50% in size
# Method in brief: as §3
# [13] = A CellTox Green Cytotoxicity Assay to monitor cytotoxicity in HEK293 cells - 8 hour (AID 1224884); also: nearly all actives have a fitted effect of over 35% in size
# Method in brief: as §1
# [14] = qHTS RealTime-Glo MT Cell Viability Assay in HepG2 cells - 16 hour (AID 1224885); also: nearly all actives have a fitted effect of over 50% in size
# Method in brief: as §4
# [15] = qHTS RealTime-Glo MT Cell Viability Assay in HEK293 cells - 24 hour (AID 1224886); also: nearly all actives have a fitted effect of over 50% in size; also: potency is read from the fitted curve at half-maximal effect; as to activity change, negative = cytotoxicity: top concentration of the series differs between compounds
# Method in brief: (§5)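 Luminescence generated by NanoLuc from substrate produced by living HEK293 cells served as the viability signal. Each value reflects the reading at its stated time point during continuous 40 h compound exposure at 37 C.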
# [16] = qHTS RealTime-Glo MT Cell Viability Assay in HEK293 cells - 8 hour (AID 1224887); also: nearly all actives have a fitted effect of over 50% in size; also: potency is read from the fitted curve at half-maximal effect; as to activity change, negative = cytotoxicity: top concentration of the series differs between compounds
# Method in brief: as §2
# [17] = A CellTox Green Cytotoxicity Assay to monitor cytotoxicity in HEK293 cells - 16 hour (AID 1224888); also: nearly all actives have a fitted effect of over 35% in size
# Method in brief: as §1
# [18] = qHTS RealTime-Glo MT Cell Viability Assay in HepG2 cells - 0 hour (AID 1224889); also: nearly all actives have a fitted effect of over 50% in size
# Method in brief: as §4
# [19] = qHTS RealTime-Glo MT Cell Viability Assay in HEK293 cells - 16 hour (AID 1224872); also: nearly all actives have a fitted effect of over 50% in size; also: potency is read from the fitted curve at half-maximal effect; as to activity change, negative = cytotoxicity: top concentration of the series differs between compounds
# Method in brief: as §5
# [20] = A CellTox Green Cytotoxicity Assay to monitor cytotoxicity in HepG2 cells - 8 hour (AID 1224890); also: nearly all actives have a fitted effect of over 45% in size
# Method in brief: as §3
smiles,measurement,setting,value
CCOC(=O)/C=C(C)/C=C/C[C@@H](C)CCCC(C)C,Potency,[1],inactive
same,Potency,[2],inactive
same,max response,[3],8.55%
same,Potency,[4],inactive
same,Potency,[5],inactive
same,Potency,[6],inactive
same,Potency,[7],inactive
same,Potency,[8],inactive
same,outcome,[9],inactive
same,Potency,[10],inactive
same,outcome,[11],inactive
same,Potency,[12],inactive
same,Potency,[13],inactive
same,Potency,[14],inactive
same,Potency,[15],inactive
same,Potency,[16],inactive
same,Potency,[17],inactive
same,Potency,[18],inactive
O=C(Nc1ccccc1)N(Cc1ccc(Cl)cc1)C1CCCC1,Potency,[1],inactive
same,Potency,[19],21.9 µM (active)
same,Potency,[3],24.5 µM (active)
same,Potency,[4],inactive
same,Potency,[5],inactive
same,Potency,[7],inactive
same,Potency,[8],inactive
same,outcome,[9],inactive
same,Potency,[10],inactive
same,Potency,[12],inactive
same,Potency,[13],inactive
same,Potency,[15],21.9 µM (active)
same,Potency,[16],24.5 µM (active)
same,Potency,[17],inactive
same,Potency,[18],inactive
same,Potency,[20],inactive
COC(=O)c1ccccc1S(=O)(=O)NC(=O)Nc1nc(C)cc(C)n1,Potency,[1],inactive
same,Potency,[2],inactive
same,max response,[3],7.64%
same,Potency,[4],inactive
same,Potency,[5],inactive
same,Potency,[6],inactive
same,Potency,[7],inactive
same,Potency,[8],inactive
same,outcome,[9],inactive
same,Potency,[10],inactive
same,Potency,[12],inactive
same,Potency,[13],inactive
same,Potency,[14],inactive
same,Potency,[15],inactive
same,Potency,[16],inactive
same,Potency,[17],inactive
same,Potency,[18],inactive
same,Potency,[20],inactive
CNNC,Potency,[1],inactive
same,Potency,[2],inactive
same,Potency,[4],inactive
same,Potency,[5],inactive
same,Potency,[6],inactive
same,Potency,[7],inactive
same,Potency,[8],inactive
same,outcome,[9],inactive
same,Potency,[10],inactive
same,outcome,[11],inactive
same,Potency,[12],inactive
same,Potency,[13],inactive
same,Potency,[14],inactive
same,Potency,[15],inactive
same,Potency,[16],inactive
same,Potency,[17],inactive
same,Potency,[18],inactive
same,Potency,[20],inactive
CN1CCN(C(=O)O[C@H]2c3nccnc3C(=O)N2c2ccc(Cl)cn2)CC1,Potency,[1],inactive
same,Potency,[2],inactive
same,max response,[3],6.06%
same,Potency,[4],inactive
same,Potency,[5],inactive
same,Potency,[6],inactive
same,Potency,[7],inactive
same,Potency,[8],inactive
same,outcome,[9],inactive
same,Potency,[10],inactive
same,Potency,[12],inactive
same,Potency,[13],inactive
same,Potency,[14],inactive
same,Potency,[15],inactive
same,Potency,[16],inactive
same,Potency,[17],inactive
same,Potency,[18],inactive
same,Potency,[20],inactive
CC1=C(C(=O)O)N2C(=O)[C@@H](N)[C@H]2SC1,cytotoxicity increase,[1],-14.9% [at 15.8 µM]
same,"viability change, negative = cytotoxic",[2],1.32% [at 15.8 µM]
same,max response,[3],1.69%
same,activity change,[4],"-5.37% [at 15.8 µM, stronger effect = higher value]"
same,cytotoxicity increase,[5],-9.17% [at 15.8 µM]
same,"activity change, negative = cytotoxic",[6],1.22% [at 15.8 µM]
same,cytotoxicity,[7],-8.35% [at 15.8 µM]
same,cytotoxicity increase,[8],-6.02% [at 15.8 µM]
same,"activity change, negative = cytotoxicity",[9],1.57% [at 15.8 µM]
same,cytotoxicity increase,[10],-10.4% [at 15.8 µM]
same,cytotoxicity,[11],-6.07% [at 15.8 µM]
same,cytotoxicity increase,[12],-8.31% [at 15.8 µM]
same,cytotoxicity increase,[13],-10.6% [at 15.8 µM]
same,"activity change, negative = cytotoxic",[14],0.0678% [at 15.8 µM]
same,"activity change, negative = cytotoxicity",[15],-0.764% [at 15.8 µM]
same,"activity change, negative = cytotoxicity",[16],-0.746% [at 15.8 µM]
same,cytotoxicity increase,[20],-7.33% [at 15.8 µM]
O=C1CN=C(c2ccccc2)c2cc([N+](=O)[O-])ccc2N1,Potency,[1],inactive
same,Potency,[2],inactive
same,max response,[3],-17.7%
same,Potency,[4],inactive
same,Potency,[5],inactive
same,Potency,[6],inactive
same,Potency,[7],inactive
same,Potency,[8],inactive
same,outcome,[9],inactive
same,Potency,[10],inactive
same,outcome,[11],inactive
same,Potency,[12],inactive
same,Potency,[13],inactive
same,Potency,[14],inactive
same,Potency,[15],inactive
same,Potency,[16],inactive
same,Potency,[17],inactive
same,Potency,[18],inactive
same,Potency,[20],inactive
ClCC(Cl)Cl,Potency,[1],inactive
same,Potency,[2],inactive
same,max response,[3],-2.64%
same,Potency,[4],inactive
same,Potency,[5],inactive
same,Potency,[6],inactive
same,Potency,[7],inactive
same,Potency,[8],inactive
same,outcome,[9],inactive
same,Potency,[10],inactive
same,outcome,[11],inactive
same,Potency,[12],inactive
same,Potency,[14],inactive
same,Potency,[15],inactive
same,Potency,[16],inactive
same,Potency,[17],inactive
same,Potency,[18],inactive
same,Potency,[20],inactive
CC(C(O)c1ccccc1)N(C)C/C=C/c1ccccc1 (centres undefined),Potency,[1],inactive
same,Potency,[2],inactive
same,max response,[3],-19.6%
same,Potency,[4],inactive
same,Potency,[5],inactive
same,Potency,[6],inactive
same,outcome,[9],inactive
same,Potency,[10],inactive
same,Potency,[13],inactive
same,Potency,[14],inactive
same,Potency,[15],inactive
same,Potency,[16],inactive
same,Potency,[17],inactive
same,Potency,[20],inactive
CCOP(=O)(N=C1SCCS1)OCC,Potency,[1],inactive
same,Potency,[2],inactive
same,max response,[3],21.4%
same,Potency,[4],inactive
same,Potency,[5],inactive
same,Potency,[6],inactive
same,Potency,[7],inactive
same,Potency,[8],inactive
same,outcome,[9],inactive
same,Potency,[10],inactive
same,outcome,[11],inactive
same,Potency,[12],inactive
same,Potency,[14],inactive
same,Potency,[15],inactive
same,Potency,[16],inactive
same,Potency,[17],inactive
same,Potency,[18],inactive
same,Potency,[20],inactive
CC(=O)Nc1cc([As](=O)(O)O)ccc1O,Potency,[1],inactive
same,Potency,[19],inactive
same,Potency,[4],inactive
same,Potency,[5],inactive
same,Potency,[6],inactive
same,Potency,[7],inactive
same,Potency,[8],inactive
same,outcome,[9],inactive
same,Potency,[10],inactive
same,outcome,[11],inactive
same,Potency,[12],inactive
same,Potency,[13],inactive
same,Potency,[14],inactive
same,Potency,[15],inactive
same,Potency,[16],inactive
same,Potency,[17],inactive
same,Potency,[18],inactive
same,Potency,[20],inactive
O=P(O)(Oc1ccccc1)Oc1ccccc1,Potency,[1],inactive
same,Potency,[2],inactive
same,max response,[3],11.6%
same,Potency,[4],inactive
same,Potency,[5],inactive
same,Potency,[6],inactive
same,Potency,[7],inactive
same,Potency,[8],inactive
same,outcome,[9],inactive
same,Potency,[10],inactive
same,outcome,[11],inactive
same,Potency,[12],inactive
same,Potency,[13],inactive
same,Potency,[14],inactive
same,Potency,[16],inactive
same,Potency,[17],inactive
same,Potency,[18],inactive
same,Potency,[20],inactive
O=C1OC(CCN2CCCCC2)OC1(c1ccccc1)c1ccccc1 (centres undefined),Potency,[1],inactive
same,Potency,[19],inactive
same,max response,[3],5.83%
same,Potency,[4],inactive
same,Potency,[5],inactive
same,Potency,[6],inactive
same,Potency,[7],inactive
same,outcome,[9],inactive
same,Potency,[10],inactive
same,outcome,[11],inactive
same,Potency,[12],inactive
same,Potency,[13],inactive
same,Potency,[14],inactive
same,Potency,[15],inactive
same,Potency,[16],inactive
same,Potency,[17],inactive
same,Potency,[18],inactive
CCC#N,Potency,[1],inactive
same,Potency,[2],inactive
same,max response,[3],0.0723%
same,Potency,[4],inactive
same,Potency,[5],inactive
same,Potency,[6],inactive
same,Potency,[7],inactive
same,Potency,[8],inactive
same,outcome,[9],inactive
same,Potency,[10],inactive
same,outcome,[11],inactive
same,Potency,[12],inactive
same,Potency,[13],inactive
same,Potency,[14],inactive
same,Potency,[15],inactive
same,Potency,[16],inactive
same,Potency,[17],inactive
same,Potency,[20],inactive
O=C1OC(=O)C2C1C1(Cl)C(Cl)=C(Cl)C2(Cl)C1(Cl)Cl (centres undefined),Potency,[1],inactive
same,Potency,[2],inactive
same,max response,[3],-0.525%
same,Potency,[4],inactive
same,Potency,[5],inactive
same,Potency,[6],inactive
same,Potency,[7],inactive
same,Potency,[8],inactive
same,outcome,[9],inactive
same,Potency,[10],inactive
same,outcome,[11],inactive
same,Potency,[12],inactive
same,Potency,[13],inactive
same,Potency,[14],inactive
same,Potency,[15],inactive
same,Potency,[16],inactive
same,Potency,[17],inactive
same,Potency,[18],inactive
same,Potency,[20],inactive
